Laboratory results published in PubChem BioAssay (NCI).
“And” between values parts separate entries of the source, which are not always exact repeats. Identical values can stand only once. Compounds without any hit were thinned out: in the full panel of roughly 83,000, 20% have a hit.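 96-well plates, one dose, 48 hours. Percent growth reported; active if below 10.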 A number with no mark means an inactive call. The source made the active and inactive calls.

Test system: MDA-MB-468 breast
Assay: NCI-60 one-dose screen, 48 h (100 = growth as untreated, 0 = no growth, -100 = all killed)
Details: 10 µM unless noted

Row | SMILES | growth
1 | Nc1cc(N)c(N=Nc2ccc(S(=O)(=O)O)cc2)cc1N=Nc1ccc(-c2ccc(N=Nc3ccc(O)c(C(=O)O)c3)cc2)cc1 | 97.6%
2 | CCN(CC)S(=O)(=O)c1ccc(S(=O)(=O)N2CCC[C@@H](C(=O)N3CCN(c4nc(C(C)C)no4)CC3)C2)cc1 | 12.4%
3 | O=C1O[C@H]([C@H](O)CO)C(O)=C1O | 90%
4 | COC1(OC)C2(Cl)C=C(c3ccccc3)C1(Cl)C(Cl)=C2Cl (stereo not given) | 108%
5 | COc1ccc(/C=C/C(c2cc(OC)c(OC)c(OC)c2)n2cncn2)cc1 (stereo not given) | 40.9%
6 | COc1cc2nc(Cl)nc(NCCO)c2cc1OC | 99.2%
7 | Cc1cc(O)ccc1C1=NN(c2ccc(S(C)(=O)=O)cc2)C(=O)CC1 | 103%
8 | CCCCCCCCO | 98.9%
9 | C=CCCCCOc1cccc(/C=C2\N=C3SCCCN3C2=O)c1 | 89%
10 | CCN(CC)CCOc1ccc(C2=C(c3ccccc3)CCc3cc(OC)ccc32)cc1 | -44.2% (active)
11 | CC(=O)c1ccccc1O | 101% and 103% and 108%
12 | CCCCCCCCN=C(NCCCCCCCC)SCc1cccc2ccccc12 | -93.9% (active)
13 | Nc1n[nH]c2cccc(C#Cc3cccc(C(=O)Nc4cc(C(F)(F)F)cc(C(F)(F)F)c4)c3)c12 | 87.5%
14 | O=[N+]([O-])c1cc2ncccc2c2ncccc12 | 89%
15 | CC1C2CCC(C2)C1COCCOCCO (stereo not given) | 102%
16 | CC1(C)CC[C@]2(C(=O)N3CCNCC3)CC[C@]3(C)C(=CC[C@@H]4[C@@]5(C)CCC(=O)C(C)(C)[C@@H]5CC[C@]43C)[C@@H]2C1 | 105%
17 | COc1cccc(C2C3=C(COC3=O)N(CCO)c3cc(OC)ccc32)c1 (stereo not given) | -13.2% (active)
18 | COc1ccc(NC(=O)c2ccc(Nc3ncnc4[nH]c(C)c(C)c34)cc2)cc1 | 119%
19 | N#Cc1c(-c2ccccc2)cc(-c2ccccc2)n(CCC(=O)O)c1=O | 26.6%
20 | Cc1cc(S(=O)(=O)N(C)C)cc(NCC(=O)NC(=O)NCC(C)C)c1C | 104%

Row | SMILES | growth
21 | NC(CC(N)C(=O)O)C(=O)O (stereo not given) | 90.5%
22 | CC(C)=CCc1cc(O)c(O)c2oc3cc(O)cc(O)c3c(=O)c12 | 123%
23 | CCCCNc1ccc(Nc2ccccc2)cc1 | 11.4%
24 | COc1cnc2c(c1)C(=O)c1c-2n(CCCN2CCOCC2)c(=O)c2cc(F)ccc12 | -50.1% (active)
25 | CC(Nc1c(C#N)cnc2ccc(-c3cnc(N)nc3)cc12)c1ccccc1 (stereo not given) | -9.18% (active)
26 | COc1ccc(OC)c(NC2=C(Cl)C(=O)C(C)=C(C)C2=O)c1 | -31.6% (active)
27 | N=C(N)c1ccc(-c2ccc(-c3ccc(Cl)cn3)s2)cc1 | -28.2% (active)
28 | O=C(O)c1cn(C2CC2)c2cc(N3CCN(C(=O)CSc4nnc(-c5ccc(Cl)cc5)n4-c4ccccc4)CC3)c(F)cc2c1=O | 101%
29 | Nc1nc(Nc2ccccc2SSc2ccccc2Nc2nc(N)nc(-c3ccccc3)n2)nc(-c2ccccc2)n1 | 102%
30 | COc1ccc2cc(C(=O)N3CCC([C@@H](C)C(=O)NCc4ccc5c(c4)OCO5)CC3)[nH]c2c1 | 41.1% [50 µM]
31 | Cc1cc(C)c(-c2c(C)cc(C)cc2CBr)c(CBr)c1 | 45.1%
32 | O=c1cc(-c2ccc(OCc3ccccc3)cc2)oc2c(I)c(OCc3ccccc3)cc(OCc3ccccc3)c12 | 102%
33 | C=C(C)[C@@H]1CC[C@]2(C(=O)OC)CC[C@]3(C)[C@H](CC[C@@H]4[C@@]5(C)CC/C(=N\OCCC(=NCCC#N)NOCCC#N)C(C)(C)[C@@H]5CC[C@]43C)[C@@H]12 | 4.41% [100 µM] (active)
34 | COc1cc(-c2nc(SCCC(C)C)nc(NNC(=O)c3ccncc3)c2C#N)cc(OC)c1OC | 77.7%
35 | CCCCCCCCCCCCCCCCCC(=O)OCCCCCCCCCCCCC | 117%
36 | Cn1c(=O)cc2c3c(c(NCCCO)ccc31)C(=O)c1ccccc1-2 | 39.8%
37 | Nc1nc(Nc2ccccc2)c(C=Nc2ccccc2)c(=O)[nH]1 | 99.6%
38 | COc1ccc(/C=C2\SC(=Nc3cc(C)[nH]n3)NC2=O)cc1 | 82.6%
39 | C=C1C(=O)O[C@H]2[C@H]1CC/C(C=Nc1ccc(C(F)(F)F)cc1N)=C\CC[C@@]1(C)O[C@@H]21 | 1.92% (active)
40 | C=C(C)[C@@H]1CC[C@]2(C)[C@H](CC=C3[C@@H]4CC(C)(C)CC[C@]4(C(=O)NCC#CCN4CCN(C)CC4)CC[C@]32C)[C@@]1(C)CCC#N | 47.9%
